In PubChem BioAssay (NCATS):
Records with an inconclusive call do not appear. The source made the active and inactive calls. Unless noted, calls follow the shape of the full dose curve.

Key:
[1] = qHTS for Inhibitors of the Functional Ribonucleoprotein Complex (vRNP) of Lassa (LASV) Arenavirus: LASV Primary Screen - GLuc reporter signal (AID 1347082; calls by dose curve; tested in HEK293 reporter line; also: series mostly up to about 57 µM; nearly all actives have a fitted effect of over 60% in size)
[2] = qHTS for Inhibitors of the Functional Ribonucleoprotein Complex (vRNP) of Lassa (LASV) Arenavirus: Viability assay - alamar blue signal for LASV Primary Screen (AID 1347083; calls by dose curve; tested in HEK293 reporter line; also: series mostly up to about 57 µM; nearly all actives have a fitted effect of over 80% in size)
[3] = qHTS for Inhibitors of the Functional Ribonucleoprotein Complex (vRNP) of Lymphocytic Choriomeningitis Arenaviruses (LCMV): Viability assay - alamar blue signal for LCMV Primary Screen (AID 1347085; calls by dose curve; tested in HEK293 reporter line; also: series mostly up to about 57 µM; nearly all actives have a fitted effect of over 80% in size)
[4] = target: Nucleoprotein (Lymphocytic choriomeningitis virus (strain Armstrong)) (UniProt P09992); assay: qHTS for Inhibitors of the Functional Ribonucleoprotein Complex (vRNP) of Lymphocytic Choriomeningitis Arenaviruses (LCMV): LCMV Primary Screen - GLuc reporter signal (AID 1347086); also: series mostly up to about 57 µM; nearly all actives have a fitted effect of over 70% in size
[5] = qHTS for inhibitors of Rabies Virus screened against the NCATS CANVASS Library (AID 1347402); also: series mostly up to about 46 µM
[6] = Cytotoxicity counterscreen for inhibitors of SARS-CoV-2 cell entry (AID 1645845); also: series mostly up to about 57 µM; nearly all actives have a fitted effect of over 50% in size
Outline: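 Counterscreen run in the same HEK293-ACE2 line as the pseudotyped-particle entry assay, without particles. Viability after 48 h at 37 C was read as ATP luminescence, scaled between cell-containing and cell-free wells.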

Measured: Potency

Chain of Nucleoprotein (Lymphocytic choriomeningitis virus (strain Armstrong)) (P09992 whole entry, looked up): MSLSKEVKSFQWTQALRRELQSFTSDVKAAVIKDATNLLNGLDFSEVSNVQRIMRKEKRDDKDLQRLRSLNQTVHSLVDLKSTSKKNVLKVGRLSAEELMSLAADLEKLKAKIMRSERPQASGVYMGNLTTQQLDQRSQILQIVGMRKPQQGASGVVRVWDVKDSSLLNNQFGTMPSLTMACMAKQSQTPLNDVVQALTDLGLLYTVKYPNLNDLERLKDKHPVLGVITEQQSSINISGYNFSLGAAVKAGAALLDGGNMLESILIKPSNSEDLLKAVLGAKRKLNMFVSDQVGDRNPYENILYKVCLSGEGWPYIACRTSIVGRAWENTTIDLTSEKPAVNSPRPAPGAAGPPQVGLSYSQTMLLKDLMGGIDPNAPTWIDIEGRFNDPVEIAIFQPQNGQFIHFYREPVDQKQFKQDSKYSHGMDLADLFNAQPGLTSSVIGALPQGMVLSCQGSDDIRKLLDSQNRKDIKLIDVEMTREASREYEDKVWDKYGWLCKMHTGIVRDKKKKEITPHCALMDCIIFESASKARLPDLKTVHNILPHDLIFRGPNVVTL

O=c1c(O)c(-c2ccc(O)c(O)c2)oc2cc(O)ccc12
inactive: all assays above
